Experiment [1] deals with Endonuclease 4 (Escherichia coli (strain K12)) (UniProt P0A6C1). The experiment in a line: Counterscreen for APE1 Inhibitors: qHTS Validation Assay for Inhibitors of Endonuclease IV (AID 1708). The gist of the method:
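Concentration-response counterscreen run identically to the APE1 assay: 15 min room-temperature preincubation of 2 nM enzyme with compound, reaction started with 50 nM quenched abasic DNA, progress taken from kinetic fluorescence.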

Experiment [2] in a line: qHTS for differential inhibitors of proliferation of Plasmodium falciparum line 7G8 (AID 1815).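 Also: parasite growth measured after three days of incubation.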 Also: potency is read from the fitted curve at half-maximal effect. For orientation: In qHTS, concentration-response curves come from the screen itself.
A short description of experiment [3]: qHTS for differential inhibitors of proliferation of Plasmodium falciparum line GB4 (AID 1816).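 Also: parasite growth measured after 72 h incubation.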 Also: potency is read from the fitted curve at half-maximal effect. The settings on record: Potency: Plasmodium falciparum GB4 proliferation inhibition.
Experiment [4] can be described thus: qHTS for differential inhibitors of proliferation of Plasmodium falciparum line 3D7 (AID 1876). Also: potency is read from the fitted curve at half-maximal effect.
Experiment [5] in a line: qHTS for differential inhibitors of proliferation of Plasmodium falciparum line D10 (AID 1877).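 Also: parasites grown with compound for 72 h before DNA staining.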 Also: potency is read from the fitted curve at half-maximal effect.
Experiment [6] can be described thus: qHTS for differential inhibitors of proliferation of Plasmodium falciparum line Dd2 (AID 1882). Also: nearly all actives have a fitted effect of over 65% in size. Also: potency is read from the fitted curve at half-maximal effect. The settings on record: Potency: Plasmodium falciparum Dd2 proliferation inhibition. The gist of the method: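 Dd2-infected erythrocytes (0.3% parasitemia, 2.5% hematocrit final) incubated with compound 72 h at 37 C, 5% CO2; lysed with saponin/Triton buffer containing SYBR Green I, incubated overnight in the dark, then read by fluorescence (485/535 nm). Normalized to 0.29 uM artemisinin and DMSO.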

Experiment [7] can be described thus: qHTS for differential inhibitors of proliferation of Plasmodium falciparum line W2 (AID 1883).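 Also: parasites grown with compound for 72 h before lysis and staining.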 Also: potency is read from the fitted curve at half-maximal effect. The settings on record: Potency: Plasmodium falciparum W2 proliferation inhibition.
A short description of experiment [8]: qHTS for differential inhibitors of proliferation of Plasmodium falciparum line HB3 (AID 1886).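 Also: parasites grown with compound for 72 h before SYBR Green readout.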 Also: potency is read from the fitted curve at half-maximal effect. Particulars: Potency: Plasmodium falciparum HB3 proliferation inhibition.
The nature of experiment [9]: qHTS Assay for Identification of Small Molecule Inducers of Hypoxia Response (AID 2120; active = well fitted curve in the direction sought with a large enough effect in the signal ratio, with a control signal flat, not every such curve was filed as active; the % refers to the signal ratio). The gist of the method: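 ME-180 HRE-bla cells plated in Opti-MEM/0.5% dialyzed FBS, rested 4-5 h, then dosed with compound titrations by pin tool. After 17 h at 37 degrees C, CCF4 dye loaded 2.5 h at RT; 460/530 nm ratio gave %Activity and AC50.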
Experiment [10] is described as follows: qHTS Assay for Modulators of Human Peripheral Myelin Protein 22 (PMP22) Expression/Activity (AID 1967; active = well fitted curve in the direction sought with a large enough effect in the signal ratio; the % refers to the signal ratio). The gist of the method:
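Mouse MSC80 Schwann cells carrying Pmp22 promoter–green click beetle luciferase plus EF-alpha–red luciferase control, dosed 24 h at 37 °C. Dual-filter luminescence, overlap-corrected; %Activity from green/red ratio normalised to untreated cells, concentration-response curves fitted.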

Potency and outcome data for 25 compounds are collected here from PubChem BioAssay (NCATS).

Where “and” joins values, the source holds several entries; their conditions need not be identical. Equal entries are not always repeated. Results filed as inconclusive are left out. Calls of active or inactive are those of the source. Unless noted, calls follow the shape of the dose curve; as a rule, active = well fitted curve in the direction sought with a large enough effect; inconclusive = small, poorly fitted or top-dose-only effect, or another doubt; inactive = no such curve, though single readings can be large; an effect the other way counts as inactive or inconclusive.

For the compound `OCCN1CCN(CCCN2c3ccccc3C=Cc3ccccc32)CC1`, the Potency entry in experiment [1] is “inactive”. Moreover, the Potency in [2] is 3.16 µM (active) and 3.98 µM (active); in experiment [3], 5.01 µM (active) and 4.47 µM (active); in [4], 11.2 µM (active) and 8.91 µM (active); in [5], 10 µM (active); in [6], 5.62 µM (active) and 7.94 µM (active); in experiment [7], 2.51 µM (active) and 2.24 µM (active). Also, the Potency in [8] is 8.91 µM (active) and 12.6 µM (active).
Consider `COc1cc2c(cc1OC)-c1cc(=Nc3c(C)cc(C)cc3C)n(C)c(=O)n1CC2`, for which the Potency result in [1] is “inactive”. Moreover, the Potency was 2.24 µM (active) in experiment [2]; 2.24 µM (active) in experiment [3]; 2 µM (active) in experiment [4]; 3.98 µM (active) in experiment [5]; 8.91 µM (active) in [6]; 3.55 µM (active) in experiment [7]. The Potency in experiment [8] is 3.55 µM (active).
Consider `O=c1[nH]c(=O)n([C@H]2C[C@H](O)[C@@H](CO)O2)cc1Br`, for which the Potency result in experiment [1], in [2], in [3], in experiment [4], in [5] and in [6] was “inactive” in each case. In addition, the Potency entry in experiment [7] and in experiment [8] was “inactive” each time.
Regarding `C=CCc1ccccc1OCC(O)CNC(C)C` (configuration not stated), in [1], the Potency result is “inactive”. For the same compound, the Potency is 3.55 µM (active) in experiment [2]; 1.58 µM (active) in [3]; 10 µM (active) in experiment [4]; 12.6 µM (active) in [5]; 8.91 µM (active) in experiment [6]; 2.24 µM (active) in experiment [7]. Moreover, the Potency in experiment [8] was 11.2 µM (active).
`NC(=O)c1ncn([C@@H]2O[C@H](CO)[C@@H](O)[C@H]2O)c1O`: the Potency result in [1], in experiment [2], in experiment [3], in [4], in experiment [5] and in experiment [6] was “inactive” in each case. In addition, the Potency entry in [7] and in [8] was “inactive” in each case.
For the compound `Cc1ccc(/C(=C\CN2CCCC2)c2ccccn2)cc1`, in experiment [1], the Potency result is “inactive”.
Same read-out and setting: in the case of `NC(N)=N/N=C/c1c(Cl)cccc1Cl` it was “inactive”.
`CN(C)C(=O)Oc1cccc([N+](C)(C)C)c1`: the Potency entry in experiment [1], in experiment [2], in experiment [3], in experiment [4], in [5] and in experiment [6] was “inactive” in each case. Also, the Potency entry in experiment [7] and in [8] was “inactive” throughout.
As to `CCCN1C[C@H](CSC)C[C@@H]2c3cccc4[nH]cc(c34)C[C@H]21`, in [1], the Potency entry was “inactive”. The Potency is 11.2 µM (active) in experiment [2]; 5.62 µM (active) in experiment [3]; 11.2 µM (active) in experiment [4]; 11.2 µM (active) in experiment [5]; 4.47 µM (active) in [7].
Turning to `COc1ccc(CCN(C)CCCC(C#N)(c2cc(OC)c(OC)c(OC)c2)C(C)C)cc1OC` (configuration not stated), the Potency result in [1] was “inactive”. Moreover, the Potency in experiment [2] was 7.08 µM (active); in [3] it was 6.31 µM (active); in experiment [4], 3.16 µM (active); in experiment [6] it was 3.55 µM (active); in [7], 2.24 µM (active); in [8], 2.82 µM (active).
As to `CCc1cccc(N(C)C(N)=Nc2cccc3ccccc23)c1`, the Potency result in experiment [1] was “inactive”. Moreover, the Potency was 3.16 µM (active) in [2]; 10 µM (active) in experiment [3]; 12.6 µM (active) in experiment [4]; 14.1 µM (active) in [5]; 0.631 µM (active) in experiment [7]; 11.2 µM (active) in [8].
With `Cc1nc2ccccn2c(=O)c1CCN1CCC(C(=O)c2ccc(F)cc2)CC1`, the Potency result in experiment [1] was “inactive”. Besides, the Potency in experiment [2] is 7.94 µM (active); in experiment [3], 11.2 µM (active); in experiment [4], 10 µM (active); in experiment [7] it was 7.94 µM (active).
For the compound `NC(N)=NC(=O)Cc1c(Cl)cccc1Cl`, the Potency entry in [1] and in experiment [6] was “inactive” throughout. For the same compound, the Potency in [2] is 3.98 µM (active); in [3] it was 3.98 µM (active); in [4], 2.82 µM (active); in experiment [7], 3.16 µM (active); in [8], 1.41 µM (active).
Take `CSc1ccc(C(=O)c2[nH]c(=O)[nH]c2C)cc1`: the Potency entry in experiment [1], in experiment [2], in experiment [3], in [5], in experiment [6] and in [7] was “inactive” throughout.
Turning to `c1cnc(N2CCN(Cc3ccc4c(c3)OCO4)CC2)nc1`, the Potency result in experiment [1], in experiment [2], in experiment [4], in experiment [5], in experiment [6] and in experiment [8] was “inactive” each time.
Regarding `NC(=O)N1c2ccccc2C=Cc2ccccc21`, the Potency entry in experiment [1], in experiment [2], in experiment [3], in experiment [4], in [5] and in experiment [6] was “inactive” in each case. Besides, the Potency entry in experiment [8] is “inactive”. The compound was classed as inactive in experiment [9].
With `CCCCCN(CCCCC)C(=O)C(CCC(=O)O)NC(=O)c1ccc(Cl)c(Cl)c1` (configuration not stated), the Potency result in [1], in [2], in [3], in experiment [4], in experiment [5] and in experiment [6] was “inactive” in each case. In addition, the Potency result in experiment [7] and in [8] was “inactive” in each case. Besides, the result in [10] was inactive.
On to `CCCN(CCC)CCc1cccc2c1CC(=O)N2`, for which the Potency entry in [1], in [2], in experiment [3], in experiment [4], in [5] and in [6] was “inactive” throughout. In addition, in [8], the Potency entry is “inactive”.
With `CCCCNc1c(C(=O)OCC)c(C)nc2c1cnn2CC`, in experiment [1], the Potency entry was “inactive”. The Potency in experiment [2] is 7.94 µM (active); in experiment [3] it was 12.6 µM (active); in experiment [4] it was 12.6 µM (active); in experiment [5], 14.1 µM (active); in experiment [7], 11.2 µM (active); in experiment [8], 12.6 µM (active).
For the compound `CC(C)[N+](C)(CCOC(=O)C1c2ccccc2Oc2ccccc21)C(C)C`, the Potency entry in experiment [1] was “inactive”. Besides, the Potency in experiment [2] was 12.6 µM (active); in experiment [3], 10 µM (active); in experiment [4], 3.98 µM (active); in experiment [5], 11.2 µM (active); in [7], 8.91 µM (active); in experiment [8] it was 7.08 µM (active).
As for `CC[N+](C)(C)c1cccc(O)c1`, the Potency entry in experiment [1], in experiment [2], in [3], in [6], in experiment [7] and in experiment [8] was “inactive” in each case.
Turning to `CN(C)CCCN1c2ccccc2Sc2ccc(C(F)(F)F)cc21`, the Potency entry in [1] was “inactive”. In addition, the Potency in experiment [2] was 8.91 µM (active); in experiment [3], 11.2 µM (active); in experiment [5] it was 11.2 µM (active); in [6] it was 11.2 µM (active); in [7] it was 7.08 µM (active); in experiment [8], 10 µM (active).
Take `CN1CCN(CC(=O)N2c3ccccc3C(=O)Nc3cccnc32)CC1`: the Potency entry in experiment [1], in experiment [2], in experiment [3], in experiment [4], in experiment [6] and in experiment [7] was “inactive” throughout. The Potency entry in experiment [8] is “inactive”.
With `NS(=O)(=O)c1cc2c(cc1Cl)NC(C1CC3C=CC1C3)NS2(=O)=O` (configuration not stated), the Potency result in experiment [1], in experiment [2], in experiment [3], in [4], in [5] and in experiment [6] was “inactive” throughout. In addition, the Potency result in [7] and in [8] was “inactive” throughout. Further, the compound was called inactive in experiment [10].
As to `CCc1c(C)[nH]c2c1C(=O)C(CN1CCOCC1)CC2` (configuration not stated), the Potency result in experiment [1], in experiment [2], in experiment [3], in experiment [4], in experiment [5] and in [8] was “inactive” throughout.
